# Assay results published in PubChem BioAssay (EPA / NIEHS).
# Activity calls are given as the source filed them. How the source made its calls: active means hit-call score of the fitted dose curve at least 0.9, where 1 is the maximum; inactive means score below 0.9.
# Assay: UKN4_HCS_LUHMES_cell_viability: Viability Assessment in the University of Konstanz (UKN) Leist Lab Neurite Outgrowth Assay in human LUHMES cells (UKN4) (AID 2284232)
# Experimental: UKN4_HCS_LUHMES is a cell-based, multiplexed-readout assay screening for neurite outgrowth and cell viability that uses LUHMES, a human central nervous system cell line, with measurements taken at […] after chemical dosing in a microplate: 96-well plate. UKN4, also referred to as NeuriTox, is an assay that uses LUHMES neuronal precursors as a model of dopaminergic neuronal differentiation. Following a 2-day differentiation period, cells are exposed to chemicals for 24 hr and neurite area is evaluated as a marker of neurite outgrowth using high-content imaging of cells stained with calcein AM. Cell viability is assessed using stain Hoechst H-33342.UKN4_HCS_LUHMES_cell_viability is an assay component measured from the UKN4_HCS_LHUMES assay. It is designed to make measurements of enzyme activity, a form of viability reporter, as detected with Fluorescence intensity signals by HCS Fluorescent Imaging.The assay endpoint UKN4_HCS_LUHMES_cell_viability was analyzed with bidirectional fitting relative to DMSO as the negative control and baseline of activity. Using a type of viability reporter, gain or loss-of-signal activity can be used to understand viability effects. To generalize the intended target to other relatable targets, this assay endpoint is annotated to the cell cycle intended target family, where the subfamily is viability.
# Proliferating LUHMES cells are seeded in proliferation medium for 24 hours. Day 0: Medium is changed from proliferation medium to differentiation medium. Day 2: Cell number reaches about 30-40 Mio per T175 flask. Cells are trypsinized and replated onto 96-well plates (30000 cells/well in 90 ul) in differentiation medium without cAMP and GDNF. At about 30 min - 2 hours after seeding, when cells have attached, the compounds are added (10 ul of each dilution; total volume 100 ul). Day 3: 23.5 h after toxicant treatment, cells are live-stained with H-33342 and calcein-AM and incubated for 30 min. After 24 h of treatment (including staining), the cells are imaged using a high-content microscope (Cellomics).
SMILES,outcome,AC50
CC(C)CC(C)c1sccc1NC(=O)c1cn(C)nc1C(F)(F)F (centres undefined),inactive,
CC1(C)[C@H](C(=O)O[C@H](C#N)c2cccc(Oc3ccccc3)c2)[C@@H]1C=C(Br)Br,inactive,
CP(=O)(O)CCC(N)C(=O)O (centres undefined),inactive,
[Cd+2].[Cl-].[Cl-],,8.98 µM (active)
[O-][Cl+3]([O-])([O-])O,inactive,
CC1(C)C(C=C(Cl)Cl)[C@H]1C(=O)O[C@H](C#N)c1cccc(Oc2ccccc2)c1 (some centres undefined),inactive,
[CH3][Sn]([CH3])([CH3])[Cl],,4.02 µM (active)
COC(=O)[C@H]1[C@@H](OC(=O)c2ccccc2)C[C@@H]2CC[C@H]1N2C,inactive,
CN1CC=C(c2ccccc2)CC1,inactive,
Brc1ccc(Oc2ccc(Br)cc2Br)c(Br)c1,,41.5 µM (active)
CC(=O)Oc1ccc2c3c1O[C@H]1[C@@H](OC(C)=O)C=C[C@H]4[C@@H](C2)N(C)CC[C@@]341,inactive,
Clc1cc(Cl)c(-c2cc(Cl)c(Cl)c(Cl)c2Cl)cc1Cl,,19.1 µM (active)
C[n+]1ccc(-c2cc[n+](C)cc2)cc1,inactive,
O=[As](O)(O)O,,71.4 µM (active)
CC(=O)[O-].CC(=O)[O-].O.O.O.[Pb+2],inactive,
Brc1ccc(Oc2cc(Br)c(Br)cc2Br)c(Br)c1,inactive,
CN[C@@H](C)Cc1ccccc1,inactive,
C[n+]1ccc(-c2ccccc2)cc1,inactive,
CNC1(c2ccccc2Cl)CCCCC1=O (centres undefined),inactive,
CN1CC[C@]23c4c5ccc(O)c4O[C@H]2[C@@H](O)C=C[C@H]3[C@H]1C5,inactive,
O=C1N[C@@H]2C(=C[C@H](O)[C@@H](O)[C@H]2O)c2cc3c(c(O)c21)OCO3,,0.256 µM (active)
CNC(C)Cc1ccc2c(c1)OCO2 (centres undefined),inactive,
[CH3][Hg][Cl],,0.381 µM (active)
C/C(=C/C=C/[C@@H](C)C(=O)O)[C@H]1CN[C@H](C(=O)O)[C@H]1CC(=O)O,inactive,
